Compound activity as filed in PubChem BioAssay.
Only some compounds are listed: those with a hit (about 1.5% of all), similar ones and a draw of the others.
DAGLB inh = diacylglycerol lipase beta (human) inhibition | Q8NCG7 | HEK293T DAGLB membrane lysate, EnzChek fluorogenic substrate | inhibition, % at 5.17 µM | AID 504411 | actives 0.059% (n = 340,000); in the data active means inhibition above about 34%;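 further: 0% = enzyme with vehicle and 100% = wells lacking enzyme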
PLC-beta3 inh = blocks human PLC-beta3 enzyme activity | Q01970 | Purified PLC-beta3, fluorogenic substrate, fluorescence | inhibition, % at 12.2 µM | actives 0.18% (n = 370,000); in the data active means inhibition above about 11%;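 further: 0% = median of compound wells on plate and 100% = full blocker control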
Target sequence (Q01970 whole entry, looked up): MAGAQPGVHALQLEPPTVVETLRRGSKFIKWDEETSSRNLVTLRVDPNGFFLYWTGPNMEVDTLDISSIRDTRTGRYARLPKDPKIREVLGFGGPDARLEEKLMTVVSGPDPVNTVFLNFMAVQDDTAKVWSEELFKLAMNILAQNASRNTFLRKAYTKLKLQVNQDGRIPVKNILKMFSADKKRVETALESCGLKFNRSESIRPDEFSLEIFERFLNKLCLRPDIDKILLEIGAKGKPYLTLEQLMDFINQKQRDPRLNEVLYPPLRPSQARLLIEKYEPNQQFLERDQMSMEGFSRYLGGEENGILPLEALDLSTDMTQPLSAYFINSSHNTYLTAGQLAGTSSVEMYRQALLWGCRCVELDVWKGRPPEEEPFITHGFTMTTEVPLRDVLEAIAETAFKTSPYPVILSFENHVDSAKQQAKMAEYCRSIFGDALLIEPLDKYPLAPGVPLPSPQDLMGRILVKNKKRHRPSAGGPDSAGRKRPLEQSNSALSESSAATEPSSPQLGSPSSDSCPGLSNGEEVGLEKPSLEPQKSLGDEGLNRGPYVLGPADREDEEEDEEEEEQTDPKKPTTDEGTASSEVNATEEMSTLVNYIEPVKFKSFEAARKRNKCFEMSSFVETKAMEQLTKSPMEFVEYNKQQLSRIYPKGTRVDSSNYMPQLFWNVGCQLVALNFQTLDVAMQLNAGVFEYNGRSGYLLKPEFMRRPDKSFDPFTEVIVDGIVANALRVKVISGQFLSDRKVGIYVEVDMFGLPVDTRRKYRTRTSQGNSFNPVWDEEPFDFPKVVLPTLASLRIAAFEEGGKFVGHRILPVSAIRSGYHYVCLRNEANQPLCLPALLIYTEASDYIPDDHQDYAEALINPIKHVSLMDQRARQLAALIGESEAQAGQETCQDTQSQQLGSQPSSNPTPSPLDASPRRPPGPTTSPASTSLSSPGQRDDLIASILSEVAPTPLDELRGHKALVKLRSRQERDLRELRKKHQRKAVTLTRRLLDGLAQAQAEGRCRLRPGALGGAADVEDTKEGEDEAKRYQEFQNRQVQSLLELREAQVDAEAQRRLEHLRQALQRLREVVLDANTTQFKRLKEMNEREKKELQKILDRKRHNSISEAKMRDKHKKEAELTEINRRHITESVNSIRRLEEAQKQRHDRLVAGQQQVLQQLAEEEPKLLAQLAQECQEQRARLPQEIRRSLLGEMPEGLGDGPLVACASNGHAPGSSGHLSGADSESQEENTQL
PLCg1 inh = inhibitors of human phospholipase C gamma1 | purified PLC-gamma1, fluorogenic substrate, fluorescence | actives 0.84% (n = 370,000) | inhibition, % at 12.2 µM | P19174; in the data active means inhibition above about 9.5%
sPLA2-III inh = Inhibits HGIII-sPLA2 liposome hydrolysis, primary screen; Q9NZ20; QFRET BODIPY PC-A2 liposome hydrolysis, fluorescence; inhibition, % at 12.2 µM; actives 0.56% (n = 370,000); AID 743126;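 active means inhibition above mean plus 3 SD of compounds lying within the high and low control bounds, cut at about 19% in these data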;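 further: 0% = median of test compound wells and 100% = no enzyme DMSO wells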
hGIII sPLA2 conf = human GIII-sPLA2 inhibition, confirmation; shares compounds with sPLA2-III inh; recombinant hGIII-sPLA2, BODIPY PC-A2 QFRET fluorescence; inhibition, % at 12.2 µM; actives 34% (n = 2,000);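 active means mean inhibition across triplicates above the hit cutoff set in the earlier primary screen, cut at about 19% in these data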;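 further: 0% = enzyme with DMSO and 100% = DMSO wells lacking enzyme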
BODIPY interf = optically interferes with 535nm fluorescence in sPLA2 counter-screen; shares compounds with sPLA2-III inh; BODIPY FL product fluorescence interference, QFRET; inhibition, % at 12.2 µM; actives 8.5% (n = 2,000); AID 743282;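 active means average inhibition above the solvent-only control mean plus 3 SD, cut at about 6% in these data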;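 further: 0% = DMSO with substrate plus product and 100% = DMSO with substrate alone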
535nm interf DR = counter-screen for HGIII-sPLA2 inhibitors: 535nm fluorescence interference, dose response; shares compounds with sPLA2-III inh; BODIPY FL product fluorescence interference, cell-free; IC50, µM; 240 tested, under 10 active; AID 743455;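 active means IC50 at or below 10 µM; inactive means IC50 above 10 µM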
An asterisk follows results filed as active; x = not tested or not shown.

SMILES	DAGLB inh	PLC-beta3 inh	PLCg1 inh	sPLA2-III inh	hGIII sPLA2 conf	BODIPY interf	others
NNc1nc2c(F)cc(F)cc2s1	-0.1	-10.0	-10.2	20.0*	19.9*	5.3
COc1cc2c(cc1OC)C(c1ccccc1)=NCC2	-2.3	-141.8	-135.7	26.6*	0.1	-11.4
C[N+]1(C)CC[C@H](OC(=O)[C@@](O)(c2ccccc2)C2CCCC2)C1	0.0	3.0	1.1	-4.5	x	x
C[C@H](O)[C@@H]1CN2CCc3c([nH]c4cccc(-c5ccccc5)c34)[C@@H]2C[C@@H]1N(C)C(=O)C1CCCCC1	x	-300.9	-271.8	6.1	x	x
COc1ccc(NC(=S)NC(NC(=O)c2cccc(Cl)c2)C(Cl)(Cl)Cl)c([N+](=O)[O-])c1 (stereo not drawn)	4.5	3.2	1.2	28.9*	52.1*	11.8*
COc1ccc(C2CC(=O)Nc3cc(OC)c(OC)cc32)cc1 (stereo not drawn)	-0.1	1.5	4.4	20.9*	1.3	-4.1
Cc1ccc2sc(C)[n+](CCC(C)S(=O)(=O)[O-])c2c1 (stereo not drawn)	-1.1	-0.9	-1.0	19.6*	-4.4	0.2
COCCCn1cc(CN2CC=CS2(=O)=O)nn1	x	-1.4	2.5	21.1*	-0.4	-5.8
COc1cccc2sc(NNC(=O)C3COc4ccccc4O3)nc12 (stereo not drawn)	0.7	-12.4	-7.2	22.5*	23.9*	-2.5
COc1ccc2nc(Nc3ccc4c(c3)OCO4)sc2c1	3.0	8.3	8.0	85.7*	-0.7	1.6
CC(CCN1CCC(C(O)(c2ccccc2)c2ccccc2)CC1)Oc1cccc(F)c1 (stereo not drawn)	x	5.4	5.4	-17.1	x	x
O=S1(=O)C=CCN1Cc1cn(Cc2cccc(C(F)(F)F)c2)nn1	x	0.8	-0.9	-1.1	x	x
O=C(NCCCc1ccccc1)[C@H](Cc1c[nH]c2ccccc12)NC1(C(=O)NCCc2c[nH]c3ccccc23)CCC1	x	0.4	5.7	-67.0	x	x
CCN(C(=O)CN1CCN(c2nc(-c3ccccc3)cs2)CC1)c1ccccc1C	x	-0.2	2.9	-4.4	x	x
CC(=O)NC(CCS(C)(=O)=O)C(=O)Nc1ccccc1C (stereo not drawn)	-0.9	-0.5	-0.9	9.7	x	x
CCOC(=O)C1=C(C)N(C)C(=S)NC1c1ccccc1Cl (stereo not drawn)	0.2	-21.3	1.8	21.2*	19.0	-4.7
CCCC(=O)Nc1nc2c(C)c(Cl)ccc2s1	-8.7	-7.2	-0.4	-3.5	x	x
CCOC(=O)N1CCN(C(=O)C[C@@H]2C(=O)N(Cc3ccc(OC)cc3)/C3=C/CCCCC[C@@]32C(=O)OCC)CC1	x	-4.5	0.9	-3.4	x	x
CN1C(=O)C(=O)N2C(=C[C@]3(c4c[nH]c5ccccc45)c4ccccc4N[C@H]23)C1=O	x	-12.7	-3.2	-1.4	x	x
O=C1c2ccccc2C(=O)N1CCSc1n[nH]c(=S)s1	4.3	3.7	2.3	19.7*	24.5*	5.3
Cc1ccccc1CN[C@@H]1CC[C@@]23CCCN2C(=O)CCC[C@H]3C1	x	0.5	1.2	12.1	x	x
Cc1cc(C)c(-c2c(O)c3c(n(C)c2=O)CC(C)(C)CC3=O)c(C)c1	-3.0	2.5	3.6	21.4*	-4.0	-1.7
CC(=O)C1=C(O)C(=O)N(C)C1c1ccccc1[N+](=O)[O-] (stereo not drawn)	-3.0	-39.9	-30.9	24.9*	-1.2	-1.9
COc1ccc(C(=O)NNS(=O)(=O)c2ccccc2)cc1	1.1	-0.4	-0.8	5.2	x	x
COC(=O)[C@@H](NC(=O)Nc1cccc(Br)c1)C(C)C	-3.2	1.8	0.6	-1.6	x	x
SMILES	DAGLB inh	PLC-beta3 inh	PLCg1 inh	sPLA2-III inh	hGIII sPLA2 conf	BODIPY interf	others
CCOC(=O)[C@]12CCCCC/C=C\1N(CCc1ccc(Cl)cc1)C(=O)[C@H]2CC(=O)N1CCC(c2ccccc2)CC1	x	-1.5	-0.8	1.9	x	x
CCNC(=O)/C(C#N)=C/c1c(N2CC(C)OC(C)C2)nc2ccccn2c1=O (stereo not drawn)	5.0	-108.6	-100.4	12.1	x	x
Cn1cccc1C(=O)N1CCN(S(=O)(=O)c2ccc([N+](=O)[O-])cc2)CC1	x	1.5	-1.9	-4.3	x	x
CC(C)C1Nc2c(O)cc(Cl)c([N+](=O)[O-])c2C2C=CCC21 (stereo not drawn)	30.6	4.8	3.9	19.5*	13.4	10.4*
O=C1CC(c2ccco2)Sc2ccccc2N1 (stereo not drawn)	-1.9	-2.3	3.6	-1.0	x	x
S=C(N/N=C/c1cccs1)NC1CC2CCC1C2 (stereo not drawn)	x	-0.9	2.5	27.6*	36.2*	2.6	535nm interf DR=>122
O=C(OC12CCCN(C1)/C(=C/c1ccccc1)C2)c1cccc(F)c1 (stereo not drawn)	x	1.1	1.9	-3.1	x	x
Cc1cccc(OCC(=O)Nc2sc3c(c2C#N)CCC3)c1	-24.5	-0.6	3.7	22.6*	15.6	-6.6
CCOC(=O)C(=O)Nc1ccc([N+](=O)[O-])cc1OC	0.8	1.6	3.6	23.4*	-0.8	-1.2
S=c1[nH]nc(-c2ccc(Cl)cc2Cl)n1-c1ccccc1	-0.1	0.5	2.0	16.2	x	x
O=C(Nc1ccn(CCCNCc2ccccn2)c(=O)n1)OCc1ccccc1	-1.1	-0.5	2.0	21.5*	6.0	-15.8
CCC(C)c1ccc(C(C)NC(=S)NCc2ccc(F)cc2)cc1 (stereo not drawn)	-6.7	-6.6	-2.9	4.1	x	x
CCn1c2ccccc2c2cc(NC(=O)CSc3nnc(-c4ccccc4)n3Cc3ccco3)ccc21	x	-7.5	-5.9	-6.7	x	x
CN(C)CCCNC(=S)/N=c1\sccn1Cc1ccccc1Cl	-2.4	3.1	2.2	8.4	x	x
COC(=O)[C@]12C[C@H](CC(=O)NCC34CC5CC(CC(C5)C3)C4)C(=O)N(CCc3ccc(OC)c(OC)c3)C1=C[C@H](C(C)C)O[C@@H]2C1CC1	x	1.9	1.1	-10.7	x	x
CCCCN(CCCC)C(=S)NC(=O)c1ccccc1Cl	-0.2	0.7	8.4	30.2*	10.8	-0.6
CC(=O)c1cc(-c2ccc([N+](=O)[O-])cc2)c(=O)n2c1CCC2	x	-91.2	0.1	2.0	x	x
CN(C)c1ccc(/C=N\Nc2nc(-c3ccccc3)cc(=O)[nH]2)cc1	-2.4	-25.4	-23.2	20.0*	7.4	1.6
CCCn1nnc(NC(=O)c2ccc(OCC)c(Cl)c2)n1	-0.8	3.0	1.7	24.4*	-1.8	-7.0
CC1(C)Oc2ccc(C#N)cc2[C@@H](N2CCCC2=O)[C@@H]1O	3.6	0.5	0.5	21.1*	-2.7	-1.2
CCCC[n+]1ccn(-c2nc3ccccc3nc2[N-]S(=O)(=O)c2ccc(Br)cc2)c1	-0.2	-31.4	-18.4	20.8*	0.4	-12.4
O=c1c2cc3cc(Cl)ccc3nc2ncn1Cc1ccc(Oc2ccccc2)cc1	x	-4.5	-5.5	-0.5	x	x
NC(=S)Nn1c(-c2ccccc2)nc2ccccc2c1=O	-3.4	-2.9	3.0	19.4*	5.6	0.1
CCc1ccccc1NC(=O)C1CCC(=O)N(c2ccc(OC)cc2)C1c1ccc(OC)cc1 (stereo not drawn)	x	3.5	1.2	-5.2	x	x
O=C(CSCc1ccccc1Cl)NNC(=S)Nc1ccccc1	2.4	-0.6	-1.7	40.6*	42.0*	2.4	535nm interf DR=>122
